PNC inhibitor: blocks assembly of the perinucleolar compartment. PC3M PTB-GFP, PNC prevalence imaging, 16 h; active compounds read low. activity change (PNC), negative = inhibition, % at 10 µM. 3.1% of 140,000 active;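 active = readout at or below -70, meaning at least 70% loss of cells showing the perinucleolar compartment, a nuclear body marking cancer cells; inconclusive = readout between -30 and a set limit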;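 also: plate controls were DMSO wells for no effect and camptothecin positive control wells for full effect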
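Compounds are pinned in duplicate onto adhered PC3M cells stably expressing GFP-tagged PTB and incubated 16 h at 37 C. Cells are then fixed, nuclei stained with Hoechst, and PNC-positive cells counted.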
ALDH1A1 block: blocks purified human ALDH1A1 activity. Purified ALDH1A1, NADH fluorescence, propionaldehyde substrate. Potency, µM (highest dose often 75.3 µM), for inactives: at the top dose activity, negative = inhibition, actives largely listed as inhibitors. 7.3% of 220,000 active. AID 1030;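 also: potency is read from the fitted curve at half-maximal effect; plate controls were no enzyme wells and a reference inhibitor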
Target sequence (P00352 whole entry, looked up): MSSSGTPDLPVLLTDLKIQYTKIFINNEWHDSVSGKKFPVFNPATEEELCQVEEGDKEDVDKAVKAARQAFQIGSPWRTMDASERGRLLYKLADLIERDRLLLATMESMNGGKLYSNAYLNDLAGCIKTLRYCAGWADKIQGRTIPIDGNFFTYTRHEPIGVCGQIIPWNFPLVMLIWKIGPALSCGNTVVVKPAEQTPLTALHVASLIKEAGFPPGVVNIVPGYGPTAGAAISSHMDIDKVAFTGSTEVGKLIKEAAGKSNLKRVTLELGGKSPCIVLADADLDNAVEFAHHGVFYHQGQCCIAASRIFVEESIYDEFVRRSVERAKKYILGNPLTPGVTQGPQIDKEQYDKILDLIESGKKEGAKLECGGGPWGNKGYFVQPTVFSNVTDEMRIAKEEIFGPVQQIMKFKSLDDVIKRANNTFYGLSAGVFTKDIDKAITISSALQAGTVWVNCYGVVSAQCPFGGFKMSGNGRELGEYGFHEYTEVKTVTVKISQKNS
HTT cytoprotect: protects HTT-Q103 PC12 cells, measured by ATP; PC12 HTT-Q103 induced, cytoprotection, ATP luminescence, 40 h; Potency, µM (titrated, usually from 56.4 µM), without a hit: cytoprotection (ATP increase), hits mostly activators; 0.14% of 230,000 active; active = well fitted curve in the direction sought with a large enough effect; inconclusive = small, poorly fitted or top-dose-only effect, or another doubt; inactive = no such curve, though single readings can be large; an effect the other way counts as inactive or inconclusive; also: potency is read from the fitted curve at half-maximal effect; % of control where 0% means no effect; nearly all actives have a fitted effect of over 45% in size
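Compounds added alongside 100 nM tebufenozide, which induces toxic Q103 huntingtin exon 1-GFP in stable PC12 cells; surviving cells quantified by luminescent ATP measurement. Medium: phenol red-free DMEM, 5% equine and 5% calf serum.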
GoLoco inh red: blocks human Gai1 binding to RGS12 GoLoco peptide, red readout; 0.44% of 230,000 active; Gai1:RGS12 GoLoco peptide FP, rhodamine, 10 min; Potency, µM (series often up to 61.6 µM), inactives show at the highest dose activity, negative = inhibition, most hits filed as inhibitors; active = well fitted inhibition curve with a large enough effect, not every such curve was filed as active; inactive = no such curve, though single readings can be large or run the other way; also: potency is read from the fitted curve at half-maximal effect; % is scaled to controls: 0 for no effect and ±100 for the full control effect; nearly all actives have a fitted effect of over 30% in size
HPGD inh: inhibitors of human 15-hydroxyprostaglandin dehydrogenase (HPGD); purified HPGD, NADH fluorescence kinetic, PGE2 substrate; P15428; 4.3% of 150,000 active; Potency, µM, inactives show at the highest dose activity change, negative = inhibition, most hits filed as inhibitors; also: potency is read from the fitted curve at half-maximal effect; % is scaled to controls: 0 for no effect and ±100 for the full control effect
Target sequence (P15428 whole entry, looked up): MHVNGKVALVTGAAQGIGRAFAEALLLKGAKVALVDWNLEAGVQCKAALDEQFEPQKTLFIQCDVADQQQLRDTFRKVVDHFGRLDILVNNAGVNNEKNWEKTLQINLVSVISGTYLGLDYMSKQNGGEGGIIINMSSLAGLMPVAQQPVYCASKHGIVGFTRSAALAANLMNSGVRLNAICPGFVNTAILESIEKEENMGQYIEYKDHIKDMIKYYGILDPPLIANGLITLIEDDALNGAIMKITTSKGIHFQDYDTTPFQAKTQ
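20 nM HPGD preincubated 15 min at room temperature with compound in 50 mM Tris-HCl pH 8, 0.01% Tween 20. Started with 1 mM NAD+ and 30 uM prostaglandin E2; NADH fluorescence (360/450 nm) read 5 times over 30-s intervals, last minus first.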
HttQ103 aggreg: reduces HttQ103-GFP aggregates in PC12 cells | PC12 HttQ103-GFP aggregates, Acumen cytometry, 40 h | Potency, µM (doses to about 46.1 µM), for the others: at the highest dose activity change, negative = inhibition, most hits filed as inhibitors | 1.1% of 220,000 active; active = well fitted curve in the direction sought with a large enough effect; inconclusive = small, poorly fitted or top-dose-only effect, or another doubt; inactive = no such curve, though single readings can be large; an effect the other way counts as inactive or inconclusive; also: potency is read from the fitted curve at half-maximal effect; % is scaled to controls: 0 for no effect and ±100 for the full control effect; nearly all actives have a fitted effect of over 60% in size
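Steps: seed 1500 PC12 HTTQ103-GFP cells/well; add tebufenozide, 100 nM final; add compound titration; add ATPLite reagent; quantify GFP aggregates by laser scanning cytometry.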
The depositor's hits bear a star; [ ] = another dose, or the depositor's remark. Rows were chosen to be rich in hits. Some 11% of all compounds tested hit in one or more screens of this group. Unless noted, calls follow the shape of the dose curve; as a rule, active = well fitted inhibition curve with a large enough effect (not every such curve was filed as active); inconclusive = small, poorly fitted or top-dose-only effect, or another doubt; inactive = no such curve, though single readings can be large or run the other way.

Screening Cc1cnc(CNc2ncnc3ccc(-c4ccccc4C)cc23)cn1 returned ALDH1A1 block -2.1%, HTT cytoprotect -18.6% and GoLoco inh red 13.4%.
`CCC(=O)N1CCCc2cc(S(=O)(=O)N3CCN(c4ccccc4F)CC3)ccc21` gave PNC inhibitor -11.7, ALDH1A1 block 14.1µM*, HTT cytoprotect -30.0%, GoLoco inh red 2.3%, HPGD inh -11.8% and HttQ103 aggreg inconclusive.
`Cc1ccc(C(=O)Nc2cccc(Oc3ccccc3)c2)o1` gave PNC inhibitor 24.1, ALDH1A1 block 0.4%, HTT cytoprotect -36.4%, GoLoco inh red 5.7%, HPGD inh 20µM* and HttQ103 aggreg -22.4%[1.84 µM].
CCOC(=O)C1(Cc2ccccc2)CCN(Cc2cn[nH]c2-c2ccccc2)CC1 was read as ALDH1A1 block -7.0%, HTT cytoprotect 0.8%[10 µM], GoLoco inh red 1.4% and HttQ103 aggreg -17.1%[9.22 µM].
For COc1ccccc1-c1cc(C(=O)Nc2cc(C)nn2-c2ccccc2)no1 the results were PNC inhibitor -129.2*, ALDH1A1 block -11.1%, HTT cytoprotect inconclusive, GoLoco inh red 7.0%, HPGD inh -18.4% and HttQ103 aggreg -15.7%.
Screening O=C(CCl)NC1CCCc2ccccc21 (stereo not given) returned ALDH1A1 block 3.16µM*, HTT cytoprotect 26.6%[10 µM], GoLoco inh red 7.0% and HttQ103 aggreg -12.5%[9.22 µM].
CC(NC(=O)CN1CCC(C(N)=O)CC1)c1ccccc1 (stereo not given) was read as PNC inhibitor -7.5, ALDH1A1 block 2.9%, HTT cytoprotect 8.1%[10 µM], GoLoco inh red 9.4%, HPGD inh -11.6% and HttQ103 aggreg 0.1%.
For COc1ccc(C(=O)n2cc(C(=O)c3cc(C)ccc3O)cn2)cc1OC the results were PNC inhibitor 134.6, ALDH1A1 block 0.159µM*, HTT cytoprotect -14.7%[0.074 µM], GoLoco inh red 19.6%, HPGD inh inconclusive and HttQ103 aggreg 17.8%.
CSc1ccc(C(=O)C2CCCN(C(=O)CCCn3cncn3)C2)cc1 (stereo not given) was read as ALDH1A1 block 15.8µM*, HTT cytoprotect 13.3%[10 µM], GoLoco inh red -4.7% and HttQ103 aggreg 19.3%[9.22 µM].
Screening COCCNC(=O)Cn1cc(C(=S)N2CCCCC2)c2ccccc21 returned ALDH1A1 block -11.7%, HTT cytoprotect -4.6%, GoLoco inh red 1.8% and HttQ103 aggreg -17.7%.
Screening Cc1ccccc1CSCC(=O)NCCSc1ccccn1 returned ALDH1A1 block -5.1%, HTT cytoprotect -11.7%, GoLoco inh red 8.1% and HttQ103 aggreg -18.7%.
For O=Cc1c(N2CCOCC2)nc2ccccn2c1=O the results were ALDH1A1 block -2.2%, HTT cytoprotect -23.0%, GoLoco inh red -4.1% and HttQ103 aggreg 5.0%.
CCOC(=O)CCN1C(=O)[C@H]2[C@H]3[C@H](O)[C@H](O)C/C(=N/O[C@@H]4O[C@@H](COC(C)=O)[C@@H](OC(C)=O)[C@@H](OC(C)=O)[C@H]4OC(C)=O)[C@@H]3CC[C@@H]2C1=O was read as ALDH1A1 block -1.0%[13.5 µM] and HTT cytoprotect -7.2%[10 µM].
Screening CC(=NCCCNC1CCCCC1)C1=C(O)CC(C)(C)CC1=O returned PNC inhibitor -15.7, ALDH1A1 block 28.2µM*, HTT cytoprotect 0.2%, GoLoco inh red 1.1%, HPGD inh -4.0% and HttQ103 aggreg 8.7%.
Screening CCOC(=O)c1c(N)sc(C(=O)Nc2ccccc2F)c1C returned ALDH1A1 block -3.3% and GoLoco inh red 5.8%.
C/C(CC(=O)Nc1cccc2c1CCCC2)=N\NC(=O)COc1ccccc1 was read as PNC inhibitor 8.3, ALDH1A1 block 9.46µM*, HTT cytoprotect 4.6%[10 µM], GoLoco inh red -2.4%, HPGD inh -14.6% and HttQ103 aggreg -2.3%.
CC1CCc2c(sc(/N=C/N(C)C)c2C#N)C1 (stereo not given) was read as ALDH1A1 block inconclusive, HTT cytoprotect -55.7%, GoLoco inh red 4.4% and HttQ103 aggreg -1.0%.
Screening CCCCC/C=C\C/C=C\C/C=C\CCCCC(=O)NC(C)C(=O)O (stereo not given) returned ALDH1A1 block -1.9%, HTT cytoprotect -33.2%, GoLoco inh red 2.7% and HPGD inh -1.5%.
For Cc1ccc(C(=O)COC(=O)CNC(=O)COc2ccccc2C)cc1C the results were PNC inhibitor 25.4, ALDH1A1 block -3.7%, HTT cytoprotect 10.1%, GoLoco inh red 9.2%, HPGD inh -9.6% and HttQ103 aggreg 12.6%.
Screening CCC(C)C1/C=C\CCCC(=O)N1Cc1ccc(C)cc1 (stereo not given) returned ALDH1A1 block -7.2%, HTT cytoprotect -13.0%, GoLoco inh red -1.1%[88.7 µM] and HPGD inh -10.5%.
Screening COc1ccccc1NC(=O)C(=O)NNS(=O)(=O)c1ccc2ccccc2c1 returned HTT cytoprotect 5.1%[10 µM], GoLoco inh red 3.3% and HttQ103 aggreg -11.9%[9.22 µM].
Screening O=c1cc(N2CCCC2)c(-c2ccccc2)n[nH]1 returned ALDH1A1 block -7.0%, HTT cytoprotect -7.7%, GoLoco inh red 3.1% and HttQ103 aggreg -5.0%.
For C=CSc1sc(Cl)c(N(CC)CC)c1[N+](=O)[O-] the results were ALDH1A1 block 15.8µM* and GoLoco inh red 11.3%.
For CCOC(=O)N1CCN(C(=O)c2ccc3c(c2)sc2nc(-c4ccc(OC)cc4)cn23)CC1 the results were PNC inhibitor 17.9, ALDH1A1 block inconclusive, HTT cytoprotect -13.9%[10 µM], GoLoco inh red -6.7%, HPGD inh -23.2% and HttQ103 aggreg -8.2%.
Screening CCNc1ncc2nc(-c3cn(C)c4ccccc34)c(=O)n(C)c2n1 returned ALDH1A1 block inconclusive, HTT cytoprotect -1.2% and GoLoco inh red 7.5%.
COc1ccc(NC(=O)C2CCC(CNS(=O)(=O)c3cccs3)CC2)cc1OC (stereo not given) was read as ALDH1A1 block 5.01µM*, HTT cytoprotect -30.8%, GoLoco inh red -3.0% and HttQ103 aggreg 2.7%.
COc1ccccc1NC(=O)COC(=O)c1ccc([N+](=O)[O-])s1 was read as ALDH1A1 block 10µM*, HTT cytoprotect 13.7%, GoLoco inh red 4.6% and HttQ103 aggreg -9.2%.
Cc1nc2nc(SCC(=O)NCCN3CCOCC3)nn2c(C)c1Cc1ccccc1 was read as PNC inhibitor -0.4, ALDH1A1 block -9.8%, HTT cytoprotect 8.2%, GoLoco inh red -1.2%, HPGD inh -26.1% and HttQ103 aggreg 5.3%[9.22 µM].

Screening results: PubChem BioAssay, National Center for Advancing Translational Sciences (NCATS)
